The values that follow come from PubChem BioAssay AID720504 (National Center for Advancing Translational Sciences (NCATS), 2013).

About 10,000 (2.8%) of roughly 360,000 compounds were called active. Another 4% or so got no clear call; they are omitted. Shown is part of a subset that was picked to be rich in actives. A number with no mark means an inactive call. Calls come from the whole dose curve; as a rule, active = well fitted inhibition curve with a large enough effect; inconclusive = small, poorly fitted or top-dose-only effect; inactive = flat fitted curve, though single readings scatter.
% is set by controls: 0 for no effect and ±100 for the full control effect; potency is the fitted concentration of half-maximal effect.

The target of the experiment is Serine/threonine-protein kinase PLK1 (Homo sapiens) (UniProt P53350). Description: qHTS for Inhibitors of PLK1-PDB (polo-like kinase 1 - polo-box domain): Primary Screen. For max response, negative = inhibition: series mostly up to about 57 µM. Note: nearly all actives have a fitted effect of over 65% in size. The conditions noted are these: Plk1 PBD binding of FITC phosphopeptide, fluorescence polarization. In general terms: In qHTS, concentration-response curves come from the screen itself.
Chain of Serine/threonine-protein kinase PLK1 (Homo sapiens) (P53350 whole entry, looked up, the tested form may be a part): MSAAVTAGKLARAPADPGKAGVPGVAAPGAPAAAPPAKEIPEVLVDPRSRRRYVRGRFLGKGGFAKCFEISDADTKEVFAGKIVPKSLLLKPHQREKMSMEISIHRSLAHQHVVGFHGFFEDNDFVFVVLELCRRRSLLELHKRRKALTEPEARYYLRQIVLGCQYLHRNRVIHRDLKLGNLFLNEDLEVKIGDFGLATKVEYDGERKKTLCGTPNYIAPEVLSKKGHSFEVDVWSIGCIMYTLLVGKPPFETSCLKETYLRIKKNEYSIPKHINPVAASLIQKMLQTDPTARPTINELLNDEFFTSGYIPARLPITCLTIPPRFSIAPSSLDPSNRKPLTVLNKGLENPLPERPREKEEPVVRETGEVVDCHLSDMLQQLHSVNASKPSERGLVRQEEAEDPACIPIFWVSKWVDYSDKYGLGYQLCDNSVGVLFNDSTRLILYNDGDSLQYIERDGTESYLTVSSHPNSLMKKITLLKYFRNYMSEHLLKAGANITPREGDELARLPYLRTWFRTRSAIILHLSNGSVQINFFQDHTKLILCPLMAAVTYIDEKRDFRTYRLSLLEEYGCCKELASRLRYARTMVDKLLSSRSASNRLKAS
As to `Cc1cccc(N2C(=O)CC(SC(N)=Nc3ccccc3)C2=O)c1` (stereo unspecified), the Potency is 23.8 µM (active). For the compound `CN(C)c1cccc(NC(=O)c2ccc(-c3ccc(F)c(F)c3)c3ccoc23)c1`, the max response, negative = inhibition was -11%. Same read-out and setting: with `COc1ccccc1N1CC(C(=O)Nc2nnc(SCC(=O)NCC3CCCO3)s2)CC1=O` (stereo unspecified) the figure was -29%; with `CN1OC[C@@H]2CN[C@H](c3ccc(-c4ccccc4)cc3)C[C@@H]21`, 5.71%. `CC(C)C1CC2=C(C(=O)OC(C)(C)O2)C(c2ccc(F)cc2)O1` (stereo unspecified): the max response, negative = inhibition was 2.13%. With `CCCCOC(=O)Cn1c(=N)n(CCN(CC)CC)c2ccccc21`, the Potency was 21.2 µM (active).

In the case of `CCCCNC(=O)c1nc(C2CCN(S(=O)(=O)c3ccc(F)c(F)c3)CC2)oc1-c1cccc(C(F)(F)F)c1`, the max response, negative = inhibition is -2.64%. For `O=C(CN1CCN(c2ccccn2)CC1)Nc1ccc(Br)cc1`, the max response, negative = inhibition is -15.1%. As for `CCCCc1ccc(S(=O)(=O)NC(=O)C2(C)CCN2C(=O)c2c(C)noc2C)cc1` (stereo unspecified), the max response, negative = inhibition was -12%. The same measure, in the same setting: with `COCCNC(=O)C1(C)CCCN(Cc2cccc(F)c2)C1` (stereo unspecified) the figure was -4.61%; with `O=C(NCCS(=O)(=O)N1CCN(c2ccccc2)CC1)c1ccco1`, -3.4%; with `CCC(c1nc2ccccc2[nH]1)n1c(=O)c(-c2cccs2)nc2ccccc21` (stereo unspecified), 7.42%.

For `O=C(CCc1ccc(O)cc1)NN=Cc1cc(Br)ccc1O`, the max response, negative = inhibition was -9.45%. Still for that read-out and setting: the result for `CCOc1cc(C=NNC(=O)CCCC(=O)NN=Cc2ccc(O)c(OCC)c2)ccc1O` reads -0.399%; that for `Cc1cc(C)n(-c2ccc(NC(=O)C3CCCCN3C(=O)c3cccs3)cc2)n1` (stereo unspecified), -7.4%. As to `O=C(COc1ccc(S(=O)(=O)Nc2cccc(C(F)(F)F)c2)cc1)N1CCOCC1`, the max response, negative = inhibition is -3.59%.

As for `CC1Cc2ccccc2N1C(=O)CSc1nnc(-c2ccc(S(=O)(=O)N3CCCC3)cc2)n1C` (stereo unspecified), the max response, negative = inhibition was -7.29%. For the compound `CCN(CC)S(=O)(=O)c1ccc(N(C)Cc2ccc(C(F)(F)F)cc2)nc1`, the Potency was 29.9 µM (active). Consider `CCOC(=O)c1cc(C)nc(S(C)(=O)=O)c1C#N`, for which the max response, negative = inhibition was -3.21%.

Turning to `Cc1ccc(-c2ccc(/C=C(\C#N)C(N)=S)o2)c([N+](=O)[O-])c1`, the Potency was 26.7 µM (active).

As for `CCN=C1SC(CC(=O)Nc2ccc(C)cc2)C(=O)N1CC` (stereo unspecified), the max response, negative = inhibition is -1.27%. Same read-out and setting: the result for `COc1ccc(-c2cc(C(=O)NC(C(=O)O)C(C)C)c(C)o2)cc1OC` (stereo unspecified) reads -8.55%. `CC1(C(=O)NS(=O)(=O)C2CC2)CCCN(C(=O)CSc2ccccc2)C1` (stereo unspecified): the max response, negative = inhibition was -7.19%. Turning to `Cc1ccc(C(=O)N2CCCc3ccccc32)c(Cl)c1`, the max response, negative = inhibition was 3.98%.

Take `CCN(CC)C(=O)c1sc2nc(-c3ccccc3)ccc2c1N`: the max response, negative = inhibition is -8.25%.

On to `CCC(C(=O)NCc1cccnc1)n1nc(C)c2sc3ccccc3c2c1=O` (stereo unspecified), for which the Potency is 26.7 µM (active).
